Test results: PubChem BioAssay (EPA / NIEHS)
Activity calls are given as the source filed them. How the source made its calls: active means hit-call score of the fitted dose curve at least 0.9, where 1 is the maximum; inactive means score below 0.9.

What was measured:
[1] = read-out: serum amyloid A (SAA), SAA1 (gene 6288); experiment: BSK_CASM3C_SAA: BioMAP Diversity Plus: CASM3C Assay for serum amyloid A (SAA) Biomarker Activity (AID 2283049); settings: primary human coronary artery smooth muscle cells; actives raise or lower the signal
[2] = BSK_CASM3C_SRB: Viability Assessment in the BioMAP Diversity Plus: CASM3C Assay (AID 2283050); settings: primary human coronary artery smooth muscle cells;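 further: cells exposed to compound for 24 h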
[3] = read-out: Thrombomodulin, THBD (gene 7056); experiment: BSK_CASM3C_Thrombomodulin: BioMAP Diversity Plus: CASM3C Assay for Thrombomodulin Biomarker Activity (AID 2283051); settings: primary human coronary artery smooth muscle cells; actives raise or lower the signal;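 further: thrombomodulin protein level measured by ELISA 24 h after dosing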
[4] = read-out: Tissue Factor, F3 (gene 2152); experiment: BSK_CASM3C_TissueFactor: BioMAP Diversity Plus: CASM3C Assay for Tissue Factor Biomarker Activity (AID 2283052); settings: primary human coronary artery smooth muscle cells; actives raise or lower the signal;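 further: cell surface tissue factor protein level read by ELISA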
[5] = read-out: Interferon-gamma inducible Protein 10 (IP10), CXCL10 (gene 3627); experiment: BSK_hDFCGF_IP10: BioMAP Diversity Plus: hDFCGF Assay for Interferon-gamma inducible Protein 10 (IP10) Biomarker Activity (AID 2283053); settings: primary human foreskin fibroblasts; actives raise or lower the signal
Method in brief: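 Chemical-treated human skin fibroblasts (primary) were sampled at 24 h for IP-10 by ELISA. Both increases and decreases relative to DMSO were scored.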

[6] = read-out: Urokinase-type plasminogen activator receptor (uPAR), PLAUR (gene 5329); experiment: BSK_CASM3C_uPAR: BioMAP Diversity Plus: CASM3C Assay for Urokinase-type plasminogen activator receptor (uPAR) Biomarker Activity (AID 2283054); settings: primary human coronary artery smooth muscle cells; actives raise or lower the signal;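 further: cell-surface uPAR protein level quantified by ELISA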
[7] = read-out: Vascular cell adhesion molecule 1 (VCAM1), VCAM1 (gene 7412); experiment: BSK_CASM3C_VCAM1: BioMAP Diversity Plus: CASM3C Assay for Vascular cell adhesion molecule 1 (VCAM1) Biomarker Activity (AID 2283055); settings: primary human coronary artery smooth muscle cells; actives raise or lower the signal;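 further: VCAM-1 protein level quantified by ELISA on the cells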
[8] = read-out: Collagen III, COL3A1 (gene 1281); experiment: BSK_hDFCGF_CollagenIII: BioMAP Diversity Plus: hDFCGF Assay for Collagen III Biomarker Activity (AID 2283056); settings: primary human foreskin fibroblasts; actives raise or lower the signal
Method in brief: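 ELISA read-out of collagen III from human skin fibroblast cultures sampled 24 h post-dosing. Values were derived by bidirectional fitting relative to the DMSO vehicle control.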

[9] = read-out: Epidermal growth factor receptor (EGFR), EGFR (gene 1956); experiment: BSK_hDFCGF_EGFR: BioMAP Diversity Plus: hDFCGF Assay for Epidermal growth factor receptor (EGFR) Biomarker Activity (AID 2283057); settings: primary human foreskin fibroblasts; actives raise or lower the signal
Method in brief: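 Cell-based multiplexed assay in primary human foreskin fibroblasts. EGFR is read by ELISA 24 h after treatment and compared with DMSO controls.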

[10] = read-out: Interleukin-8 (IL8), CXCL8 (gene 3576); experiment: BSK_hDFCGF_IL8: BioMAP Diversity Plus: hDFCGF Assay for Interleukin-8 (IL8) Biomarker Activity (AID 2283058); settings: primary human foreskin fibroblasts; actives raise or lower the signal
Method in brief: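 Cells used are human skin primary fibroblasts. Chemical is added, cultures run 24 h, then IL-8 is quantified by ELISA, and gain or loss versus DMSO control is fitted in both directions.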

[11] = BSK_hDFCGF_Proliferation: Cell Proliferation Assessment in the BioMAP Diversity Plus: hDFCGF Assay (AID 2283059); settings: primary human foreskin fibroblasts;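 further: curves fitted for both rise and fall of signal versus DMSO baseline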
Method in brief: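 Total protein read at 560 nm after 0.1% SRB staining of TCA-fixed human skin fibroblasts, […]. Activity is fitted in both directions relative to DMSO as baseline.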

[12] = read-out: Macrophage colony-stimulating factor (MCSF), CSF1 (gene 1435); experiment: BSK_hDFCGF_MCSF: BioMAP Diversity Plus: hDFCGF Assay for Macrophage colony-stimulating factor (MCSF) Biomarker Activity (AID 2283060); settings: primary human foreskin fibroblasts; actives raise or lower the signal
Method in brief: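 Primary human foreskin fibroblasts dosed with chemical; 24 h later, M-CSF quantified by ELISA; curves fitted in both directions vs DMSO negative control.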

[13] = BSK_hDFCGF_SRB: Viability Assessment in the BioMAP Diversity Plus: hDFCGF Assay (AID 2283061); settings: primary human foreskin fibroblasts;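 further: cells exposed to compound for 24 h before the read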
Method in brief: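 Readout is SRB absorbance at 560 nm, reflecting total protein in parallel cultures of human foreskin fibroblasts harvested 24 h after chemical dosing. Activity was fitted bidirectionally relative to DMSO.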

[14] = read-out: TIMP metallopeptidase inhibitor 1 (TIMP1), TIMP1 (gene 7076); experiment: BSK_hDFCGF_TIMP1: BioMAP Diversity Plus: hDFCGF Assay for TIMP metallopeptidase inhibitor 1 (TIMP1) Biomarker Activity (AID 2283062); settings: primary human foreskin fibroblasts; actives raise or lower the signal
Method in brief: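 Human skin fibroblasts (primary), hDFCGF system; compound exposure 24 h; TIMP-1 by ELISA; bidirectional fit vs DMSO negative control; overt cytotoxicity by SRB in parallel wells.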

[15] = read-out: Monokine induced gamma interferon (MIG), CXCL9 (gene 4283); experiment: BSK_hDFCGF_MIG: BioMAP Diversity Plus: hDFCGF Assay for Monokine induced gamma interferon (MIG) Biomarker Activity (AID 2283063); settings: primary human foreskin fibroblasts; actives raise or lower the signal
Method in brief: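 Chemicals were added to primary human foreskin fibroblast cultures, which were sampled 24 h later. MIG levels were then quantified by ELISA and responses fitted in both directions relative to DMSO.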

[16] = read-out: Matrix Metallopeptidase 1 (MMP1), MMP1 (gene 4312); experiment: BSK_hDFCGF_MMP1: BioMAP Diversity Plus: hDFCGF Assay for Matrix Metallopeptidase 1 (MMP1) Biomarker Activity (AID 2283064); settings: primary human foreskin fibroblasts; actives raise or lower the signal
Method in brief: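 MMP1 levels quantified by ELISA 24 h after dosing human dermal fibroblast cultures, with parallel SRB total-protein staining for overt cytotoxicity. Data fitted in both directions against DMSO baseline.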

[17] = read-out: Vascular cell adhesion molecule 1 (VCAM1), VCAM1 (gene 7412); experiment: BSK_hDFCGF_VCAM1: BioMAP Diversity Plus: hDFCGF Assay for Vascular cell adhesion molecule 1 (VCAM1) Biomarker Activity (AID 2283065); settings: primary human foreskin fibroblasts; actives raise or lower the signal;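 on AC50: VCAM-1 protein level quantified by ELISA after 24 h chemical exposure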
Method in brief: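 Human foreskin fibroblast primary cells, chemical exposure 24 h; VCAM-1 by ELISA; bidirectional fit, DMSO = negative control/baseline.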

[18] = read-out: Plasminogen activator inhibitor-1 (PAI1), SERPINE1 (gene 5054); experiment: BSK_hDFCGF_PAI1: BioMAP Diversity Plus: hDFCGF Assay for Plasminogen activator inhibitor-1 (PAI1) Biomarker Activity (AID 2283066); settings: primary human foreskin fibroblasts; actives raise or lower the signal
Method in brief: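 Human skin fibroblast cultures receive chemical for 24 h before PAI-1 is measured by ELISA; signal changes are fitted bidirectionally against DMSO-treated wells.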

[19] = read-out: Intercellular Adhesion Molecule 1 (ICAM1), ICAM1 (gene 3383); experiment: BSK_KF3CT_ICAM1: BioMAP Diversity Plus: KF3CT Assay for Intercellular Adhesion Molecule 1 (ICAM1) Biomarker Activity (AID 2283067); settings: primary human keratinocytes with fibroblasts; actives raise or lower the signal
Method in brief: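 ICAM-1 levels are measured by ELISA 24 h after dosing a primary human co-culture of keratinocytes and foreskin fibroblasts. Activity in either direction is fitted relative to DMSO vehicle.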

[20] = read-out: Interferon-gamma inducible Protein 10 (IP10), CXCL10 (gene 3627); experiment: BSK_KF3CT_IP10: BioMAP Diversity Plus: KF3CT Assay for Interferon-gamma inducible Protein 10 (IP10) Biomarker Activity (AID 2283068); settings: primary human keratinocytes with fibroblasts; actives raise or lower the signal
Method in brief: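 Human keratinocyte plus foreskin fibroblast primary co-culture exposed to test chemical for 24 h; IP-10 measured by ELISA. Concentration-response fitted bidirectionally against DMSO control as baseline.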

Measured: AC50

CCOP(=S)(OCC)SCCS(=O)(=O)CC
inactive: all assays above

NC(=S)Nc1ccccc1
inactive: all assays above

ClCC(Cl)CCl
inactive: all assays above

CCN1CCC2(CC1)COc1cc3c(cc12)N(C(=O)c1ccc(-c2ccc(-c4nnc(C)o4)cc2C)cc1)CC3
inactive: [4] | [9]
active: [1] 32.5 µM | [2] 24.4 µM | [3] 33.7 µM | [5] 9.35 µM | [6] 31.1 µM | [7] 27.6 µM | [8] 9.42 µM | [10] 12.5 µM | [11] 5.13 µM | [12] 7.12 µM | [13] 6.07 µM | [14] 9.3 µM | [15] 11.2 µM | [16] 9.25 µM | [17] 7.34 µM | [18] 9.28 µM | [19] 28.6 µM | [20] 28.4 µM

COP(=S)(OC)Oc1c(Cl)cc(C)cc1Cl
active: [4] 5.88 µM | [8] 13.2 µM | [17] 20 µM
inactive: all other assays above
